# IL-1B inflam inh = inhibitors of inflammasome signaling (IL-1 beta secretion). THP-1 LPS/ATP IL-1B secretion, AlphaLISA, 16 h; hits give low values. activity change, % at 57.5 µM. 4.7% of 360,000 active. AID 743279; in the data active = activity change below about -50%; inconclusive = mostly about -30% to -49%; note: % is set by controls: 0 for no effect and ±100 for the full control effect
#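 Secreted IL-1B measured by AlphaLISA bead assay after 16 h compound exposure of THP-1 cells; compounds (final up to 57.5 uM) added 1 h before LPS (250 ng/mL) and ATP (1.25 mM) stimulation; lower signal means less secretion.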
# TGFb SMAD3 inh = TGF-b pathway inhibition. HepG2 CAGA-GFP TGF-b/SMAD3 reporter, GFP fluorescence, 18 h; TGF-beta stimulated, 500 pg/mL final. Potency, µM (titrated, usually from 46.1 µM), for the others: at the highest dose activity, negative = inhibition, hits mostly inhibitors. 1.2% of 410,000 active. AID 588855; note: potency is the fitted concentration of half-maximal effect; % is set by controls: 0 for no effect and ±100 for the full control effect; nearly all actives have a fitted effect of over 65% in size
#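 Using HEPG2 CAGA-GFP reporter cells at 1000 cells/well, we pinned test compounds, stimulated with recombinant TGF-beta (500 pg/mL final) and measured total well GFP after 18 h.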
# DT40 TDP1 CPT = DT40-hTDP1 cell growth loss with CPT. chicken DT40 Tdp1-/-;hTDP1 cells + 20 nM CPT, ATP luminescence, 48 h. Potency, µM (highest dose often 46.2 µM), inactives show at the top dose activity change, negative = growth inhibition, usual class: inhibitors. 12% of 420,000 active; note: potency is the fitted concentration of half-maximal effect; % is set by controls: 0 for no effect and ±100 for the full control effect; nearly all actives have a fitted effect of over 55% in size
#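 Chicken DT40 Tdp1-/- cells stably complemented with human TDP1 were seeded at 400 cells/well in medium containing 20 nM camptothecin, exposed to pin-transferred compounds, and grown at 37 °C for at least 48 hr. Viability was read as ATP luminescence.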
# HepG2 tox = kills HepG2 cells in TGF-b inhibitor counter-screen; HepG2 CAGA-GFP viability, ATP luminescence, 18 h; Potency, µM (titrated, usually from 46.1 µM), for the others: at the highest dose activity change, negative = cytotoxicity, actives largely listed as cytotoxic; 0.76% of 410,000 active; note: potency is the fitted concentration of half-maximal effect
#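 CellTiter-Glo luminescence gave cytotoxicity after 18 hours at 37 degrees C. The cells were HepG2 CAGA-GFP in 1% FBS DMEM, stimulated with 500 pg/mL TGF-beta after compound addition. %Activity was normalised to no-cell wells (complete cell-killing) and DMSO (no toxicity), and curves were fitted and classified.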
# TDP1 cell noCPT = qHTS for Inhibitors of human tyrosyl-DNA phosphodiesterase 1 (TDP1): qHTS in cells in absence of CPT. AID 686978, 2013. 15% of 420,000 active. Potency, µM (top dose mostly 46.2 µM), inactives show at the top dose activity change, negative = growth inhibition, usual class: inhibitors. DT40 Tdp1-/- hTDP1 cells, no CPT, ATP luminescence, 48 h; note: potency is the fitted concentration of half-maximal effect; % is set by controls: 0 for no effect and ±100 for the full control effect; nearly all actives have a fitted effect of over 55% in size
#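 Chicken DT40 Tdp1-/- cells stably complemented with human TDP1 were seeded at 400 cells/well with DMSO in place of 20 nM camptothecin. After compound pinning, cells grew at least 48 hr at 37 °C; viability read by CellTiter-Glo luminescence.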
# TDP1 block = TDP1 (human) enzyme inhibition. Q9NUW8. recombinant TDP1, AlphaScreen DNA substrate cleavage. Potency, µM (highest dose often 130 µM), for inactives: at the top dose activity change, negative = inhibition, actives largely listed as inhibitors. 0.28% of 350,000 active; note: potency is the fitted concentration of half-maximal effect; % is set by controls: 0 for no effect and ±100 for the full control effect; nearly all actives have a fitted effect of over 40% in size
# Target sequence (Q9NUW8 whole entry, looked up): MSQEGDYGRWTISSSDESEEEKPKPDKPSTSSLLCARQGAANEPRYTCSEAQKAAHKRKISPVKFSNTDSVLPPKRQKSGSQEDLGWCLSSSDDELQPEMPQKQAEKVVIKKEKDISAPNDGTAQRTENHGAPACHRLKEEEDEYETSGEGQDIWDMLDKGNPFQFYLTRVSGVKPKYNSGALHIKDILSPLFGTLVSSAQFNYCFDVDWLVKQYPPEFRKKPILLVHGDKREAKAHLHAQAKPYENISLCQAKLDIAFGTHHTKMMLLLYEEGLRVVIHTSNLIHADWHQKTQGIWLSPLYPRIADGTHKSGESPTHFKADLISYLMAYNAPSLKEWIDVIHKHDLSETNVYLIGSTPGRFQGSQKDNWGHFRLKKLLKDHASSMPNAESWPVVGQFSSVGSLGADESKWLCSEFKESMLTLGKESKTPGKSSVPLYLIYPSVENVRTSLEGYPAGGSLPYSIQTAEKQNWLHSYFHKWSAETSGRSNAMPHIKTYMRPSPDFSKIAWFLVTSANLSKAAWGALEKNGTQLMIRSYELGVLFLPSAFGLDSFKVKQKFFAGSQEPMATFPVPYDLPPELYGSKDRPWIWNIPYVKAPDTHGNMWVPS
#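 Enzyme-compound mixtures sat 15 min at room temperature, followed by a 5 min reaction with 15 nM final substrate and 10 min with AlphaScreen beads. Recombinant human Tdp1 was used at 1 nM final.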
# * marks the source's active call; other numbers are inactive results; ? = inconclusive; . = no result shown; ! = not confirmed by another sample; [ ] = another dose, or the depositor's remark. Only some compounds are listed: those with a hit (about 19% of all), similar ones and a draw of the others. Unless noted, calls come from the whole dose curve; as a rule, active = well fitted curve in the direction sought with a large enough effect; inconclusive = small, poorly fitted or top-dose-only effect, or another doubt; inactive = no such curve, though single readings can be large; an effect the other way counts as inactive or inconclusive.
SMILES,IL-1B inflam inh,TGFb SMAD3 inh,DT40 TDP1 CPT,HepG2 tox,TDP1 cell noCPT,TDP1 block
CC(=NNC(=S)Nc1cccc(Cl)c1)c1ccccn1,-88*,?,0.082µM*,-48%,0.021µM*,.
COCCn1c(=O)c(-c2ccccc2)nc2cnc(Nc3ccccc3)nc21,.,.,12%,.,-10%,.
O=C(Cc1ccccc1)Nc1nnc(-c2cccc([N+](=O)[O-])c2)s1,-7,-5%,-15%,-1%,5%,-3%
CCOC(=O)c1ccc(NC(=O)c2ccccc2)cc1,?,4%,-14%,-12%,-15%,-5%
CC(C)C(NS(C)(=O)=O)c1nnc2n1CCN(Cc1ccc(Cl)cc1)CC2 (stereo not drawn),.,.,3%[9.04 µM],.,?,.
O=C(N/N=C/c1cc(Br)ccc1O)Nc1ccccc1,-97*,?,?,-30%,?,5%
CCc1cccc(C)c1NC(=O)CN1C(=O)c2cccc3cccc1c23,.,-12%,-15%,-18%,-18%,0%
CCc1ccc(-c2n[nH]nc2C2=CC(=O)C[C@H](c3ccc(F)cc3)C2)cc1,-29,?,?,-35%,2.9µM*,.
CCOC(=O)C1(N(CC)CC)Sc2cc(C)ccc2NC1=O (stereo not drawn),35,?,16µM*,-42%,18µM*,2%
S=C(N/N=C/c1cccs1)NC1CC2CCC1C2 (stereo not drawn),.,-25%,-27%,-15%,?,10%
COc1ccc(/C=N/Nc2ccc([N+](=O)[O-])cc2)cc1O,-66*,?,?,-27%,?,.
COC(=O)C1=C(C)NC(=S)NC1c1ccc(-c2ccccc2C(=O)OC)o1 (stereo not drawn),-10,-31%,?,9%,18µM*,4%
COc1ccc(C(=O)N2CCC[C@@]3(CCN(Cc4ccncc4)C3)C2)cc1,.,.,1%,.,-3%,.
O=S(=O)(N/N=C/c1cccc(OC2CSC2)c1)c1ccccc1,4,-10%,16µM*,4%,?,4%
COc1ccc2c(c1)c(C(=O)N/N=C/c1ccc(OC)c(OC)c1)c(C)n2C,-11,-8%,18µM*,-2%,12µM*,1%
COc1ccc(Cl)cc1NC(=O)C1CCCN(S(=O)(=O)c2ccc3c(c2)CCCC(=O)N3)C1 (stereo not drawn),.,12%,.,-1%,.,6%
O=C(O)c1ccc(Cn2cc(C(F)(F)F)ccc2=O)cc1,-1,-1%,5%,4%,10%,1%
COc1ccc(NC(=O)c2cccc(N3C(=O)C4C5CCC(C5)C4C3=O)c2)cc1 (stereo not drawn),12,-9%,?,-4%,?,3%
CCC(C)n1c(=O)c2sccc2n2c(CCCC(=O)N3CCN(c4ccccc4)CC3)nnc12 (stereo not drawn),.,?,-65%,-20%,?,3%
Cc1ccc(S(=O)(=O)N2CCN(c3ncnc4sccc34)CC2)cc1,-10,-28%,7.3µM*,-38%,3.3µM*,3%
COc1ccccc1Nc1nc(C)nc2c1oc1ccccc12,6,-6%,15µM*,-17%,9.2µM*,.
CCOC(=O)[C@H](CCc1ccccc1)N[C@@H](C)C(=O)N1[C@H](C(=O)O)C[C@H]2CCCC[C@@H]21,.,.,4%,.,-9%,4%[56.1 µM]
COc1ccc(-n2cc(-c3ccccc3)[n+]3c2CCCCC3)cc1,?,-22%,5.8µM*,-17%,1.2µM*,1%
CC(C(=O)O)n1nc(-c2ccccc2)c2ccccc21 (stereo not drawn),13,-9%,-1%,-3%,3%,.
C[C@@H]1CCCCO[C@H](CN(C)C(=O)Nc2ccc3c(c2)OCO3)[C@H](C)CN([C@@H](C)CO)C(=O)c2cc(NS(=O)(=O)c3ccc(Cl)cc3)ccc2O1,-11,4%,16µM*,3%,16µM*,.
COc1ccc(N2CCN(S(=O)(=O)c3ccc(-c4ccno4)cc3OC)CC2)cc1,.,-10%,-11%,-2%,-27%,7%
